An excerpt weighted towards active compounds, which were near 19% of everything screened.
IL-1B inflam inh: inhibitors of inflammasome signaling (IL-1 beta secretion) | THP-1 LPS/ATP IL-1B secretion, AlphaLISA, 16 h; hits give low values | activity change, % at 57.5 µM | AID 743279 | hit rate 4.7% among 360,000; in the data active = activity change below about -50%; inconclusive = mostly about -30% to -49%
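THP-1 cells pretreated 1 hr with compounds (up to 57.5 uM final), then stimulated with LPS (250 ng/mL final) plus ATP (1.25 mM final); secreted IL-1B measured by AlphaLISA after 16 hr, decreased signal indicating inhibition.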
HT1080 IDH1KD tx: kills HT-1080 cells with IDH1 knockdown | HT-1080 IDH1 knockdown viability, ATP luminescence, 48 h | Potency, µM (titrated, usually from 46.1 µM), for inactives: at the highest dose activity, negative = toxicity, usual class: cytotoxic | hit rate 2% among 360,000 | AID 686971;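 also: potency is read from the fitted curve at half-maximal effect; 0% = DMSO wells and -100% = cell-free medium wells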
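Viability of IDH1-knockdown HT-1080 fibrosarcoma cells was assessed by CellTiter-Glo after 48 h at 37 °C with titrated compound; concentration-effect curves were classified by fit quality and response size.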
TDP1 cell noCPT: qHTS for Inhibitors of human tyrosyl-DNA phosphodiesterase 1 (TDP1): qHTS in cells in absence of CPT | DT40 Tdp1-/- hTDP1 cells, no CPT, ATP luminescence, 48 h | Potency, µM (doses to about 46.2 µM), inactives show at the highest dose activity change, negative = growth inhibition, hits mostly inhibitors | hit rate 15% among 420,000 | AID 686978, 2013; also: potency is read from the fitted curve at half-maximal effect; nearly all actives have a fitted effect of over 55% in size
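Camptothecin absent (DMSO only). Human TDP1-complemented DT40 knockout cells, 400 cells/well, 37 °C for minimum 48 hr; ATP measured via CellTiter-Glo, 30 min dark incubation, luminescence.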
HT1080NT lethal: kills 2HG-producing HT-1080-NT fibrosarcoma cells; HT-1080-NT fibrosarcoma viability, CellTiter-Glo ATP luminescence, 48 h; Potency, µM (titrated, usually from 46.1 µM), inactives show top-dose activity, negative = less viability, most hits filed as cytotoxic; hit rate 1.6% among 360,000; AID 686970;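 also: NT is the 2HG producing partner of a matched IDH1 knockdown line; potency is read from the fitted curve at half-maximal effect; 0% = DMSO-treated cells and -100% = media-only wells without cells; nearly all actives have a fitted effect of over 55% in size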
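HT-1080-NT; 750 cells/well; 5% FBS RPMI; 48 h compound, 37 degrees C; CellTiter-Glo luminescence; curve fitting and curve-class assignment.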
DT40 TDP1 CPT: DT40-hTDP1 cell growth loss with CPT; chicken DT40 Tdp1-/-;hTDP1 cells + 20 nM CPT, ATP luminescence, 48 h; Potency, µM (series often up to 46.2 µM), without a hit: top-dose activity change, negative = growth inhibition, most hits filed as inhibitors; hit rate 12% among 420,000; AID 686979; also: potency is read from the fitted curve at half-maximal effect; nearly all actives have a fitted effect of over 55% in size
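Chicken DT40 Tdp1-/- cells complemented with human TDP1, 400 cells/well, exposed to compounds plus 20 nM camptothecin for at least 48 h at 37 C; viability read as ATP content by CellTiter-Glo luminescence.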
Starred values were filed as active, the others as inactive; ? = inconclusive; . = not tested or not shown; ! = a repeat was not active; [ ] = dose if it differs, or a comment. Unless noted, calls follow the shape of the dose curve; as a rule, active = well fitted curve in the direction sought with a large enough effect; inconclusive = small, poorly fitted or top-dose-only effect, or another doubt; inactive = no such curve, though single readings can be large; an effect the other way counts as inactive or inconclusive. Unless noted, % is scaled to controls: 0 for no effect and ±100 for the full control effect.

SMILES | IL-1B inflam inh | HT1080 IDH1KD tx | TDP1 cell noCPT | HT1080NT lethal | DT40 TDP1 CPT
COc1ccc2c(c1)CC(C1(O)C(=O)N(C)c3ccccc31)C2=O (stereo unspecified) | 0 | 0% | ? | 2% | ?
O=C(/C=C/c1ccco1)N/C(=C\c1ccco1)C(=O)NCCc1nc2ccccc2[nH]1 | 4 | -6% | ? | 1% | -27%
Cc1ccc(CN(C)c2nc(-c3cccnc3)nc3ccccc23)o1 | -28 | -13% | 16µM* | -30% | ?
Cc1ccc(C)c(N(CC(=O)Nc2ccccc2C(=O)NCc2ccco2)S(=O)(=O)c2ccccc2)c1 | -11 | 0% | 16µM* | -7% | ?
CCc1ccc(NC(=O)Cn2c(=O)ccc3cc(S(=O)(=O)N4CCCC4)ccc32)cc1 | . | . | -2% | . | -14%
O=c1[nH]c(-c2ccccc2)c(-c2ccccc2)nc1[N+](=O)[O-] | 7 | -7% | -30% | 0% | ?
O=C(c1ccc(NS(=O)(=O)c2cccs2)cc1)N1CCOCC1 | -9 | 8% | -3% | 2% | -12%
CSCCC(NS(=O)(=O)c1ccc2c(c1)OCCO2)C(=O)N(C)Cc1ccccc1F (stereo unspecified) | -10 | 0% | 21µM* | 2% | ?
Cc1ccc(C)c(N2CCN(Cc3csc(C)c3)CC2)c1 | . | . | 23µM* | . | ?
C/C(=N\N)c1c(-c2ccccc2)c2cc(C)ccc2[nH]c1=O | -17 | 10% | 10% | 13% | -13%
COc1ccc(S(=O)(=O)Nc2c(C(=O)O)[nH]c3ccc(OC)cc23)cc1 | 71 | 6% | 19% | 6% | 6%
CN(CC(=O)Nc1ccc(Cl)c(S(=O)(=O)N2CCOCC2)c1)C(=O)c1ccc(C#N)cc1 | 15 | 1% | 26% | 0% | -3%
O=C(NC1CCCc2ccccc21)c1cnn2c1NC(=C1CC1)C=C2C(F)F (stereo unspecified) | . | -20% | 20µM* | -25% | 11µM*
Cc1cccc(N2CCN(Cc3nnc(-c4cccc(Br)c4)o3)CC2)c1C | . | . | -19% | . | ?
CCOc1ccc(NC(=S)N2CCC(C(=O)c3ccc(F)cc3)CC2)cc1 | ? | 1% | ? | 3% | ?
CCOc1cc(/C=C(/C#N)C(=O)Nc2ccc(O)cc2)cc(Br)c1O | 33 | 2.3µM* | 0.92µM* | 1.8µM* | 0.65µM*
COc1cc(OC)cc(C(=O)Nc2nc3ccc(S(C)(=O)=O)cc3s2)c1 | 58 | -22% | ? | -20% | -25%
CCc1nc2ccccc2c(=O)n1NC(=O)c1c(O)c2ccccc2[nH]c1=O | -1 | 7% | 18µM* | 11% | 21µM*
Cc1cc(-c2ccnc(-n3ncc(C(=O)NCCc4cccnc4)c3C)n2)c(C)s1 | . | . | ? | . | -3%[9.04 µM]
COc1cc(OC)cc(-c2c(-c3cccs3)c3cc(-c4ccc(OC)c(F)c4)ccc3n2C)c1 | -3 | -4% | 18µM* | -1% | ?
Clc1ccc(-n2ncc3c(NCc4ccco4)ncnc32)cc1 | 0 | ? | 15µM* | -14% | ?
Cc1ccc(-c2cc(C(=O)N(Cc3ccc(C(C)(C)C)cc3)Cc3ccco3)no2)cc1 | . | . | 13µM* | . | 18µM*
CC(C)c1onc(C(=O)N2CCCCC2)c1[N+](=O)[O-] | -65* | 0% | ? | 0% | -19%
O=C(CSc1nnc(COc2ccccc2)o1)Nc1cc(C(F)(F)F)ccc1Cl | . | . | 6% | . | -24%
CCOCCCNC(=S)NCCCNc1nc2c(C)c(C)ccc2cc1C#N | -95* | ? | ? | ? | ?
SMILES | IL-1B inflam inh | HT1080 IDH1KD tx | TDP1 cell noCPT | HT1080NT lethal | DT40 TDP1 CPT
COc1ccc(-c2nc(-c3ccccc3)c(-c3ccc(O)cc3)[nH]2)cc1 | . | . | 8.2µM* | . | 13µM*
CC1(C)CC(=O)C2=C(C1)Nc1[nH]n(-c3ccccc3)c(=O)c1C2c1ccc2c(c1)OCO2 (stereo unspecified) | -7 | -17% | 5.2µM* | 0% | 7.3µM*
Cn1c(SCc2cccc([N+](=O)[O-])c2)nc2ccccc2c1=O | -6 | ? | 12µM* | ? | 16µM*
CCOc1cc(/C=C/c2cc(C(F)(F)F)[nH]c(=O)n2)ccc1O | -63* | ? | ? | ? | ?
O=C1/C(=C/c2ccc([N+](=O)[O-])cc2)Oc2cc(O)ccc21 | -1 | -16% | 7.3µM* | -25% | ?
O=C(CSc1nnc2ccc(-c3ccc(Br)cc3)nn12)NCC1CCCO1 (stereo unspecified) | ? | -1% | ? | -10% | 21µM*
CCn1cc([N+](=O)[O-])c(C(=O)Nc2nc(-c3ccc(C)cc3)c(C)s2)n1 | -55* | ? | -27% | -13% | 21%
CCOc1ccccc1NC(=O)CCN1CCN(S(=O)(=O)c2ccc(Br)cc2)CC1 | 2 | -23% | ? | -7% | -12%
COc1ccc(NC(=O)CN2C(=O)NC(C)(c3ccc(C)cc3)C2=O)cn1 (stereo unspecified) | 9 | 0% | ? | 0% | -24%
Nc1nc2ccccc2n1S(=O)(=O)c1ccc([N+](=O)[O-])cc1 | 10 | ? | 21µM* | -28% | 29µM*
CCCCCCCCN1C(=O)C(O)=C(C(C)=O)C1c1ccccn1 (stereo unspecified) | 39 | 3% | ? | -1% | -18%
COc1ccc(-c2ccc(CN3C(C(C)C)C(=O)N(Cc4cn(CC5CCCCC5)nn4)CCS3(=O)=O)cc2)cc1 (stereo unspecified) | -6 | -27% | 16µM* | -19% | 15µM*
O=C(/C=C/c1ccccc1)Nc1nc2n(n1)C(c1ccc(Cl)cc1)C=C(c1ccccc1)N2 (stereo unspecified) | . | . | 23µM* | . | 21µM*
CCCC[C@H]1COCCS(=O)(=O)N1Cc1cccc(F)c1 | 3 | -4% | 13µM*! | 2% | ?
Cc1nn2c(=O)cc(COC(=O)c3cccs3)nc2s1 | . | . | -1% | . | ?
Cc1ccc(CN2CCSc3ccc(C(=O)NC4CCN(Cc5ccccc5)CC4)cc32)cc1 | -82* | -1% | 8.2µM* | -1% | 7.3µM*
COC1CCCN(C(=O)c2ccc(OC3CCN(S(=O)(=O)N(C)C)CC3)cc2)C1 (stereo unspecified) | 2 | 3% | ? | 2% | -25%
COc1cccc(C(=O)C2CCCN(Cc3c(C)n(C)n(-c4ccccc4)c3=O)C2)c1 (stereo unspecified) | 18 | 12% | -11% | -5% | 6%
COc1cccc(-c2nc(Cl)nc3cc(Cl)ccc23)c1 | 27 | 17% | ? | 1% | ?
O=C(NNS(=O)(=O)c1ccccc1)c1cnn(-c2ccccc2)c1-n1cccc1 | 0 | 1% | 12µM* | ? | 8.2µM*
O=C(NCc1ccco1)c1cccc2c1C(=O)c1ccc(/C=C/c3ccccc3)cc1S2(=O)=O | 1 | ? | 23µM* | ? | ?

Compound activity: PubChem BioAssay, National Center for Advancing Translational Sciences (NCATS)
